Test [1] is described as follows: Validation of Assay for Modulators of Lamin A Splicing (AID 1459; active means well fitted curve in the direction sought with a large enough effect in the signal ratio; the % refers to the signal ratio;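 further: cells exposed to compound for two days before reading; 0% is about no effect; ratio rise marks activators and ratio drop marks inhibitors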). In short, it runs like this:
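Splicing correction is reported by an EGFP-containing lamin A minigene in stably transfected S3 HeLa cells, while DsRed2 controls for viability and nonspecific signal. Cells are exposed to compounds for 48 hrs before the GFP over RFP ratio is taken.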

The target in test [2] is DNA repair nuclease/redox regulator APEX1 (Homo sapiens) (UniProt P27695). The experiment in a line: qHTS Validation Assay for Inhibitors of the Human Apurinic/apyrimidinic Endonuclease 1 (APE1) (AID 1705;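 further: TAMRA fluorescence gain over two minutes as APE1 cuts a quenched THF abasic duplex; on the % scale 0 is the no-effect control and ±100 the full control effect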). Summed up: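 Endonuclease activity of human APE1 is followed as dequenching when the enzyme incises a tetrahydrofuran abasic site in a short duplex labelled 5'-TAMRA/3'-BHQ-2 (50 nM final), after 15 min enzyme–compound preincubation at room temperature.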
DNA repair nuclease/redox regulator APEX1 (Homo sapiens), sequence (P27695 whole entry, looked up): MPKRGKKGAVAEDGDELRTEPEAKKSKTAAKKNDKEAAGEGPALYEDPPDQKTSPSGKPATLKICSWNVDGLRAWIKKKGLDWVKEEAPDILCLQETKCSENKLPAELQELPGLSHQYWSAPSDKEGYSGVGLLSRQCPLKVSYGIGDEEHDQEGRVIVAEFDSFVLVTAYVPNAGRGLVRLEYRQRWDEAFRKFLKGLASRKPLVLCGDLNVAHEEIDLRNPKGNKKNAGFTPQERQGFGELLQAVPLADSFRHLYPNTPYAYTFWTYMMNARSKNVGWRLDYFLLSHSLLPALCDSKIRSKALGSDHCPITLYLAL

Test [3] in a line: Counterscreen for APE1 Inhibitors: Fluorescent Dye Displacement Validation Assay (AID 1707).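 Further: plate controls were ThO with dsDNA and no compound for no effect and ThO without dsDNA for full effect.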 Summed up:
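Thiazole Orange displacement from dsDNA: 250 nM ThO with 50 nM TAMRA-labelled abasic-site (tetrahydrofuran) duplex in 50 mM Tris-HCl pH7.5, 50mM NaCl, 2 mM MgCl2, 0.01% Tween-20. Loss of endpoint fluorescence (ex 480 nm, em 540 nm) flags DNA binders.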

The target in test [4] is Endonuclease 4 (Escherichia coli (strain K12)) (UniProt P0A6C1). The test can be described thus: Counterscreen for APE1 Inhibitors: qHTS Validation Assay for Inhibitors of Endonuclease IV (AID 1708). Further: on the % scale 0 is the no-effect control and ±100 the full control effect. Summed up:
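E. coli EndoIV at 2 nM final, preincubated 15 min at room temperature with compound, then 50 nM TAMRA/BHQ-2 THF abasic-site duplex added. Buffer: 50 mM Tris-HCl pH 7.5, 50 mM NaCl, 2 mM MgCl2, 1 mM DTT, 0.01% Tween-20. Kinetic fluorescence increase, third minus first read.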

Test [5] can be described thus: qHTS for differential inhibitors of proliferation of Plasmodium falciparum line 7G8 (AID 1815).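 Further: parasite growth measured after three days of incubation.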 Further: potency means the concentration at half of the fitted maximal effect.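 On activity change, negative = inhibition: plate controls were vehicle wells for no effect and reference inhibitor wells for full effect.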 A general note: In qHTS, concentration-response curves come from the screen itself.
The nature of test [6]: qHTS for differential inhibitors of proliferation of Plasmodium falciparum line GB4 (AID 1816).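 Further: parasite growth measured after 72 h incubation.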 Further: potency means the concentration at half of the fitted maximal effect.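 On activity change, negative = inhibition: 0% = vehicle DMSO and -100% = reference inhibitor.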 The following applies: Potency: Plasmodium falciparum GB4 proliferation inhibition.
Test [7] in a line: qHTS for differential inhibitors of proliferation of Plasmodium falciparum line 3D7 (AID 1876). Further: potency means the concentration at half of the fitted maximal effect.
Test [8] in a line: Cell Viability - LYMP2-012 (AID 982).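 Further: cellular ATP by luciferase luminescence where a drop means cytotoxicity; cells exposed to compound for one day before reading; 0% = DMSO only and full loss = 92 µM tetraoctylammonium bromide; nearly all actives have a fitted effect of over 55% in size.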
The nature of test [9]: Cell Viability - LYMP2-014 (AID 983).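 Further: plate controls were DMSO only for no effect and 92 µM tetraoctylammonium bromide for full effect; nearly all actives have a fitted effect of over 50% in size.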 Summed up:
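Luminescent ATP signal (CellTiter-Glo, 30 min at room temperature) serves as the viability read-out after 24 hr compound exposure at 37 C. Cells were seeded at 2500 per well and settled 5 hr beforehand.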

The nature of test [10]: Cell Viability - LYMP2-016 (AID 984).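 Further: cells exposed to compound for 24 hours at 37 °C; on the % scale 0 is the no-effect control and ±100 the full control effect; nearly all actives have a fitted effect of over 55% in size.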 Summed up:
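Acute toxicity in a Coriell human lymphoblastoid line is scored as loss of intracellular ATP over 24 h of treatment in complete medium. CellTiter-Glo signal is fitted across concentrations with the Hill equation to give AC50.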

Test [11] can be described thus: Cell Viability - LYMP2-018 (AID 985).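 Further: plate controls were DMSO only for no effect and tetraoctylammonium bromide at 92 µM for full effect; nearly all actives have a fitted effect of over 50% in size.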 Summed up: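 Luminescent ATP signal (CellTiter-Glo, read after 30 min at room temperature) reports viable cells after 24 hr compound treatment at 37 C. Concentration-response data were fitted to the standard Hill equation for AC50.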
The nature of test [12]: Cell Viability - LYMP2-020 (AID 986).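 Further: plate controls were DMSO only for no effect and tetraoctylammonium bromide at 92 µM for full effect; nearly all actives have a fitted effect of over 55% in size.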 Summed up:
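Luminescent ATP signal (CellTiter-Glo, 30 min at room temperature) is the read-out after 24 h compound treatment of lymphoblastoid cells at 37 C. AC50 values come from Hill-equation fits across concentrations.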

Test [13] in a line: Cell Viability - LYMP2-022 (AID 987).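 Further: 0% = DMSO alone and full effect = tetraoctylammonium bromide at 92 µM; nearly all actives have a fitted effect of over 55% in size.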 In short, it runs like this: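 qHTS: human lymphoblastoid cells 2500/well; 5 hr 37 C; cpd added; 24 hr 37 C; CellTiter-Glo, 30 min RT; luminescence. AC50 via Hill fit; tetraoctylammonium bromide positive ctrl.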
A short description of test [14]: Cell Viability - LYMP2-024 (AID 988).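 Further: plate controls were DMSO only for no effect and 92 µM tetraoctylammonium bromide for full effect; nearly all actives have a fitted effect of over 60% in size.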 In short, it runs like this: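 Steps: seed 2500 cells/well, 5 hr 37 C; add compound, 24 hr 37 C; add CellTiter-Glo, 30 min room temperature; read luminescence. AC50 derived by Hill modelling of concentration-dependent ATP loss.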
Test [15] can be described thus: Cell Viability - LYMP2-026 (AID 989). Further: on the % scale 0 is the no-effect control and ±100 the full control effect; nearly all actives have a fitted effect of over 50% in size. In short, it runs like this:
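Luminescent ATP signal (CellTiter-Glo, 30 min room temperature) measures viable lymphoblastoid cells after 24 hr compound treatment at 37 C. Decreased ATP reflects acute toxicity; AC50 values come from Hill-equation modeling.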

For test [16], the target named is Alpha-galactosidase A (Homo sapiens) (UniProt P06280). The experiment in a line: Counterscreen for Glucocerebrosidase Inhibitors: qHTS Assay for Human alpha-Galactosidase at pH 4.5 (AID 992). Further: 0% is about no effect. In short, it runs like this: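 Enzyme at 2 nM final was combined with compound (0.7 nM to 77 uM) and 80 uM 4-methylumbelliferyl alpha-D-galactopyranoside in 50 mM citric acid, 0.005% Tween-20, pH 4.5. After 20 min at room temperature, fluorescence was read (Ex 365/Em 440 nm); AC50 came from Hill fits.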
Alpha-galactosidase A (Homo sapiens), sequence (P06280 whole entry, looked up): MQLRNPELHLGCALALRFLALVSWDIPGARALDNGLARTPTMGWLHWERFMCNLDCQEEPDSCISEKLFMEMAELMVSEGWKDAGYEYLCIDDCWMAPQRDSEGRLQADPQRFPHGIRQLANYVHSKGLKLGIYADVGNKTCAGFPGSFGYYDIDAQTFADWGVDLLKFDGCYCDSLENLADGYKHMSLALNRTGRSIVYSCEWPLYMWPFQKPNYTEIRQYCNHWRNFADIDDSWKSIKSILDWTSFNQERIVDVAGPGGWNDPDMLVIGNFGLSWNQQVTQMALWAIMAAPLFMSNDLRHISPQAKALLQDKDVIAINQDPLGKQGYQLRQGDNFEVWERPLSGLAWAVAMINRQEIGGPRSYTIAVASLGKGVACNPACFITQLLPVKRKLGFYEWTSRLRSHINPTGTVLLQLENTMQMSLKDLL
On the technique in general: The purpose of a counterscreen is to sort out artefacts and off-target activity.

Test [17] is described as follows: Cell Viability - LYMP1-002 - Assay at 24 hr (AID 993). Further: on the % scale 0 is the no-effect control and ±100 the full control effect. Summed up: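 Cells plated 2500/well, 5 hr 37 C; compounds added, 24 hr 37 C; CellTiter-Glo added, 30 min RT; luminescence read. Tetraoctylammonium bromide positive control. Hill-equation AC50.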
The nature of test [18]: Cell Viability - LYMP1-002 - Assay at 40 hr (AID 994).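 Further: 0% = DMSO only and full inhibition = 92 µM tetraoctylammonium bromide; nearly all actives have a fitted effect of over 60% in size.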 In short, it runs like this:
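Luminescent ATP signal served as the viability readout, with decreases taken as toxicity. Cells were treated with compounds across a concentration range for 40 hours at 37 C, and AC50 values came from standard Hill modeling.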

In test [19] the target is alpha-glucosidase (Oryza sativa, rice) (UniProt Q653V4). The test can be described thus: Counterscreen for Glucocerebrosidase Inhibitors: qHTS Assay for Rice alpha-Glucosidase at pH 5.0 (AID 997).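 Further: 0% = full activity with enzyme and -100% = basal without enzyme.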 In short, it runs like this: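 Rice alpha-glucosidase (4 nM final) with 400 uM 4-methylumbelliferyl-alpha-D-glucopyranoside in citrate buffer pH 5.0, 20 min at room temperature, stopped at pH 10; fluorescence 365/440 nm, compounds 0.7 nM–77 uM, AC50 from Hill fits.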

The nature of test [20]: qHTS Assay for Lipid Storage Modulators (AID 1519; calls by dose curve; on activity change, negative = inhibition: on the % scale 0 is the no-effect control and ±100 the full control effect). Conditions: Drosophila S3 cells, BODIPY lipid droplet/cell ratio, laser cytometry, cells loaded with oleic acid. Summed up:
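Cells seeded at 5,000 per well were treated with compounds over a concentration series and loaded with oleic acid (400 uM, as added). Lipid droplet fluorescence (488 nm excitation, 500-530 nm channel) was read by laser-scanning cytometry and normalized to 20 uM Triacsin C.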

Where [21] appears, read: measured here: cell count channel max response.
Setting [22] is: measured here: lipid channel max response.

Values joined by “and” are separate entries in the source; they are usually repeats but may differ in a detail not shown here. Identical values can stand only once. Records with an inconclusive call do not appear. Active and inactive are the calls of the source. Unless noted, the call rests on the fitted dose curve; in most records, active means well fitted curve in the direction sought with a large enough effect; inconclusive means small, poorly fitted or top-dose-only effect, or another doubt; inactive means no such curve, though single readings can be large; an effect the other way counts as inactive or inconclusive.

For `CCCN1C[C@H](CSC)C[C@@H]2c3cccc4[nH]cc(c34)C[C@H]21`, the molecule was called inactive in test [1] and in test [3]. Further, the Potency entry in [2] and in test [4] was “inactive” each time. Moreover, the values for the Potency in [5], in [6] and in [7] were 11.2 µM (active), 5.62 µM (active) and 11.2 µM (active), respectively.

`COc1cc(Cc2cnc(N)nc2N)cc(OC)c1OC`: the Potency entry in test [8], in test [11], in test [12], in test [13], in test [14] and in [18] was “inactive” throughout. Also, the Potency result in [2] and in [4] was “inactive” each time. Further, the molecule was classed as inactive in test [9], in test [10], in [15], in [16], in test [17] and in test [19]. Moreover, the molecule was called inactive in test [1] and in test [3]. The activity change, negative = inhibition in test [20] (at 25.7 µM (top of the series)) is -1.74% (inactive). Besides, the max response was -1.95% in test [20] (setting [21]) and -5.27% in [20] (setting [22]).

Take `CCCCNC(=O)NS(=O)(=O)c1ccc(C)cc1`: the Potency entry in [8], in test [11], in test [12], in test [13], in [14] and in [18] was “inactive” each time. Further, the Potency entry in [2], in [4], in [6] and in test [7] was “inactive” each time. For the same molecule, the result in test [9], in test [10], in test [15], in test [17], in [19] and in test [1] was inactive. In [3], the molecule was classed as inactive. For the same molecule, the activity change, negative = inhibition in [20] (at 25.7 µM (top of the series)) was 0.284% (inactive); in test [20] (at 57.5 µM (top of the series)), 5.43% (inactive) and -0.0777% (inactive). Besides, the max response in test [20] (setting [21]) was -2.87% and 13.1% and 19.7%; in [20] (setting [22]) it was -2.83% and 21.8% and 21.4%.

As for `CN/C(=C\[N+](=O)[O-])NCCSCc1ccc(CN(C)C)o1`, the result in test [16], in test [19], in test [1] and in [3] was inactive. The activity change, negative = inhibition is -0.0815% (inactive) in test [20] (at 25.7 µM (top of the series)); 4.77% (inactive) and 9.42% (inactive) in [20] (at 57.5 µM (top of the series)). Further, the max response is 4.03% and -18.5% and 18.2% in [20] (setting [21]); 2.82% and -19.9% and 33.3% in test [20] (setting [22]). Also, the Potency result in test [2] and in test [4] was “inactive” in each case.

For `COc1cc2c(cc1OC)-c1cc(=Nc3c(C)cc(C)cc3C)n(C)c(=O)n1CC2`, the molecule was called inactive in test [16], in test [19], in test [1] and in [3]. The Potency entry in test [2] and in test [4] was “inactive” each time. Also, the figures for the Potency in [5], in test [6] and in test [7] were 2.24 µM (active), 2.24 µM (active) and 2 µM (active), respectively.

With `CCN(CC)CC(=O)Nc1c(C)cccc1C`, the call in test [16], in test [19], in test [1] and in test [3] was inactive. For the same molecule, the results for the activity change, negative = inhibition in test [20] (at 25.7 µM (top of the series)) and in [20] (at 57.5 µM (top of the series)) were 0.593% (inactive) and 2.9% (inactive), respectively. Also, the max response in [20] (setting [21]) is -1.17% and 18.4%; in test [20] (setting [22]) it was 2.13% and 21.4%. In addition, the Potency result in test [2], in test [5] and in test [7] was “inactive” each time.

As to `O=C(CCNNC(=O)c1ccncc1)NCc1ccccc1`, the molecule was classed as inactive in [16], in test [19], in [1] and in [3]. In addition, the activity change, negative = inhibition is -0.0465% (inactive) in [20] (at 25.7 µM (top of the series)) and 1.21% (inactive) in test [20] (at 57.5 µM (top of the series)). For the same molecule, the max response in test [20] (setting [21]) is -2.07% and 1.8%; in [20] (setting [22]), 0.496% and 1.66%. The Potency entry in [2] was “inactive”.

In the case of `CCn1nc(C(=O)O)c(=O)c2cc3c(cc21)OCO3`, the outcome in [16], in [19], in test [1] and in test [3] was inactive. In addition, the activity change, negative = inhibition in test [20] (at 25.7 µM (top of the series)) is 1.1% (inactive); in test [20] (at 57.5 µM (top of the series)), 13.5% (inactive). Also, the max response in test [20] (setting [21]) was -2.39% and 18.6%; in test [20] (setting [22]) it was 0.268% and 42.8%. In addition, the Potency result in test [2] and in [4] was “inactive” in each case.

The values above are taken from PubChem BioAssay (NCATS).
